CYP2C19 inhib: human CYP2C19 inhibition; 96,000 tested, 21% active; AID 778; inhibition, % at 5 µM; CYP2C19 Supersomes, luciferin-H EGE luminescence, 30 min;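 active means CYP2C19 inhibition above a set limit at 5 µM in the primary screen, cut at about 50% in these data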;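 further: plate controls were negative control wells for no effect and 2.5 mM tranylcypromine positive control for full effect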
CYP2C19 act: activators of human cytochrome P450 2C19 | P33261 | recombinant CYP2C19, luciferin-H EGE luminescence; stronger effect = higher value; 0 = fully inhibited enzyme, 1 = untreated enzyme | activation factor at 5 µM | 96,000 tested, under 10 active | AID 1025;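 active means activation factor of at least 2 at 5 µM in the primary screen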;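 further: 0 = wells with 2.5 mM tranylcypromine and 1 = vehicle-only wells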
CD11b adhes enh: enhancers of human CD11b/CD18 binding to fibrinogen; K562 CD11b/CD18 adhesion to fibrinogen, ATPlite luminescence; activation, % at 10 µM; 93,000 tested, 0.07% active; AID 1499;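 active means 10 µM primary screen giving 50% or more activity, confirmed by 40% or more on retest at that dose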
CYP2C9 inhib: inhibitors of human CYP2C9; P11712; CYP2C9 Supersomes, luciferin-H conversion, luminescence; inhibition, % at 5 µM; 96,000 tested, 20% active;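 active means blocking of liver enzyme CYP2C9 beyond about 50% at 5 µM, limit read from the data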
Target sequence (P11712 whole entry, looked up): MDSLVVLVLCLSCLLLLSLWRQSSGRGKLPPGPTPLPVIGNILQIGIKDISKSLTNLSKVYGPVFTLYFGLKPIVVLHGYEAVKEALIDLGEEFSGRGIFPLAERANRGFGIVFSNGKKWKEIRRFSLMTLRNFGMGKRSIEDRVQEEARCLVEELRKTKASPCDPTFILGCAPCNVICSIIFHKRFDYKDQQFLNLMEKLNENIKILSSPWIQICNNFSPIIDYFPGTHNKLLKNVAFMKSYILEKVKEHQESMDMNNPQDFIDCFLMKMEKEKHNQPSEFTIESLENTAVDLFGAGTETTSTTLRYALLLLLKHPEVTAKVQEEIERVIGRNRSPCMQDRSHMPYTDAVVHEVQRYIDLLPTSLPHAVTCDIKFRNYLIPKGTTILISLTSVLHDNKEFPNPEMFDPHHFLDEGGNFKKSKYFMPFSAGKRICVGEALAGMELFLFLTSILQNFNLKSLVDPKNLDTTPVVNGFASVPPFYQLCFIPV
Mac1 fbg inh: blocks human CD11b/CD18 adhesion to fibrinogen. P05107+P11215. inhibition, % at 10 µM. 93,000 tested, 0.54% active. K562 CD11b/CD18 adhesion to fibrinogen, ATPlite luminescence; Mn2+ added to activate the integrin. AID 1497;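 active means primary inhibition of 50% or more at 10 µM, then 40% or more on retest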
CYP2C9 act: CYP2C9 (human) activation; P11712; recombinant CYP2C9, luciferin-H conversion, luminescence; stronger effect = higher value; factor 1 = untreated enzyme, 0 = blocked; activation factor at 5 µM; 96,000 tested, 1.4% active;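 active means activation factor of 2 or more for CYP2C9 at a 5 µM dose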;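 further: 0 = sulfaphenazole-blocked wells and 1 = vehicle-only wells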
Active calls of the source: *; . = no result shown. An excerpt weighted towards active compounds, which were near 28% of everything screened.

SMILES	CYP2C19 inhib	CYP2C19 act	CD11b adhes enh	CYP2C9 inhib	Mac1 fbg inh	CYP2C9 act
CSC(=O)CC(=O)NC(=O)c1ccccc1	1	1	18	48	-38	0.5
Cc1nc2nc(-c3ccc(Cl)cc3)[nH]n2c(=O)c1C	-11	1.1	-2	0	3	1
CC1CCN(C(=O)CN(c2ccc(Cl)c(C(F)(F)F)c2)S(C)(=O)=O)CC1	75*	0.2	-2	-133	-25	2.3*
COc1cc(C2CC(=O)c3cnc(N4CCN(Cc5ccccc5)CC4)nc3C2)cc(OC)c1OC (configuration not stated)	84*	0.2	4	97*	6	0
CN(C)CCCOC(=O)Cc1ccc(Cl)cc1	69*	0.3	2	26	14	0.7
COc1ccc(C2SCC(=O)N2c2c(C)n(C)n(-c3ccccc3)c2=O)cc1OC (configuration not stated)	10	0.9	1	12	-8	0.9
N#C/C(=C/c1ccccc1)c1nn(CCO)c(N)c1C#N	94*	0.1	4	77*	-34	0.2
Clc1ccccc1-c1nc(N/N=C/c2cccnc2)c2ccccc2n1	41	0.6	.	69*	.	0.3
Cc1ccc(C(C(=O)NC2CCCCC2)N(C(=O)Cc2c[nH]c3ccccc23)c2ccccc2)o1 (configuration not stated)	45	0.6	.	66*	.	0.3
CCCNS(=O)(=O)c1cccc2cccnc12	10	0.9	4	-78	0	1.8
CCCNS(=O)(=O)c1ccc(CCC(=O)Nc2ccc3c(c2)OCO3)cc1	95*	0.1	0	82*	-5	0.2
Cc1onc(-c2ccccc2)c1C(=O)Nc1ccc2c(c1)OCCO2	30	0.7	-2	24	4	0.8
O=C(Nc1ccccc1C(=O)NCc1ccccc1)c1ccccc1	16	0.8	-3	54*	-13	0.5
CCOC(=O)C1NC(=O)CC1c1ccccc1 (configuration not stated)	-3	1	.	-1	.	1
CCN(CCO)c1ncnc2c1sc1nc(C(C)C)c3c(c12)CC(C)(C)OC3	17	0.8	-8	76*	15	0.2
Cc1cc(C)c2c(=O)n(CC(=O)NCCCN3CCN(c4ccccc4F)CC3)sc2n1	38	0.6	-5	65*	5	0.3
Cc1cc(=O)oc(C)c1C(=O)Nc1cccc2ccccc12	38	0.6	-4	-11	-30	1.1
COc1cccc(-c2nc(CS(=O)CC(=O)O)c(C)o2)c1 (configuration not stated)	-1	1	-3	10	-17	0.9
COC(=O)c1ccc(CN2C(=O)c3ccccc3S2(=O)=O)cc1	84*	0.2	7	60*	8	0.4
CCN1CCN(Cc2cccc(Oc3ccccc3)c2)CC1	31	0.7	-1	-3	9	1
O=C(/C=C/c1ccc(F)cc1)NCCc1ccc2c(c1)OCCO2	.	.	10	.	3	.
O=C(NCc1ccco1)C(c1cccs1)N(C(=O)C1COc2ccccc2O1)c1cccc(O)c1 (configuration not stated)	97*	0	0	94*	-13	0.1
Cc1nn(C(C)C(=O)Nc2ccc(Cl)cn2)c(C)c1[N+](=O)[O-] (configuration not stated)	74*	0.3	16	22	-3	0.8
CCN=C1SC(CC(=O)Nc2sc(C)c(C)c2C(=O)OC)C(=O)N1CC (configuration not stated)	42	0.6	-2	17	-3	0.8
Cc1csc(NC(=O)CSc2nnc(Cn3c(=O)sc4ccccc43)n2-c2ccccc2)n1	-12	1.1	2	61*	-9	0.4
SMILES	CYP2C19 inhib	CYP2C19 act	CD11b adhes enh	CYP2C9 inhib	Mac1 fbg inh	CYP2C9 act
Cc1ccc(CSc2nnc(NC(=O)C3COc4ccccc4O3)s2)cc1 (configuration not stated)	-12	1.1	-2	-2	24	1
COc1ccc(C(C)=O)cc1CSc1nncn1-c1ccccc1	.	.	4	.	5	.
Cc1cc(Cl)ccc1NC(=O)NC1CCN(S(=O)(=O)c2ccc(F)cc2)CC1	6	0.9	0	-1	4	1
Clc1cccc(-c2nn3c(-c4ccncc4)nnc3s2)c1	55*	0.5	-2	-6	-17	1.1
COc1cc(C2C(C#N)=C(N)OC3=C2C(=O)CC(C)(C)C3)c([N+](=O)[O-])cc1OC (configuration not stated)	-5	1.1	.	9	.	0.9
COC(=O)/C(=N/Nc1ccccc1Cl)Sc1nnc(C(O)c2ccccc2)n1-c1ccccc1 (configuration not stated)	.	.	-1	.	26	.
CC(=O)NC1CC2CCC(C1)N2Cc1ccc(C)cc1 (configuration not stated)	54*	0.5	0	-1	2	1
COc1ccccc1C1C=C(c2ccc(C)cc2)Nc2nnnn21 (configuration not stated)	85*	0.1	-2	71*	-20	0.3
CCOC(=O)C1=C(C)OC(N)=C(C#N)C1c1ccc(OC)c(C)c1OC (configuration not stated)	73*	0.3	8	55*	2	0.4
COc1ccc(CNC(=O)c2ccc(-c3ccccc3)cc2)cc1	3	1	-2	12	2	0.9
O=C(CSc1n[nH]c(-c2ccccc2)n1)NC(=O)NCc1ccco1	83*	0.2	2	79*	17	0.2
COc1ccc(/C=N/n2cnnc2SCc2ccccc2)cc1	20	0.8	-2	33	-15	0.7
Cc1noc(/C=C/N(C)C)c1S(=O)(=O)N(C)CC(=O)NC1CCCCC1	39	0.6	-1	62*	-3	0.4
O=C(Oc1ccc(Br)cc1C(=S)N1CCCC1)c1ccccc1Cl	57*	0.4	.	35	.	0.6
COC(=O)Cn1c(CCS(=O)(=O)c2ccc(Cl)cc2)nc2ccccc21	25	0.8	-3	10	-6	0.9
O=C(Nc1ccc(Cl)c(Cl)c1)OCCNC(=O)c1cccc(Cl)c1	2	1	1	41	-1	0.6
Cc1cc(C(F)(F)F)nc(SCC(=O)NC2CC3CCC2C3)n1 (configuration not stated)	83*	0.2	-1	-111	-21	2.1*
CC(C(=O)Nc1ccc2nccnc2c1)N1C(=O)C2C3C=CC(C3)C2C1=O (configuration not stated)	-10	1.1	5	4	-10	1
COc1ccccc1C(=O)Nc1cccc(NC(C)=O)c1	16	0.8	-4	-1	-12	1
COc1ccc(S(=O)(=O)NC2CCCCC2)cc1C	60*	0.4	0	-202	-6	3*
CCOc1ccc2nc(NC3=NC(C)(C)C=C(C)N3)nc(C)c2c1	49	0.5	0	72*	6	0.3
O=C(NCCC1=CCCCC1)c1cnsn1	65*	0.4	3	38	-13	0.6
COC(=O)c1cc(-c2c(C)oc3cc(OC)ccc3c2=O)c(C)o1	-14	1.1	-2	1	-5	1
